“And” between values parts separate entries of the source, which are not always exact repeats. Equal values may be shown once. Inconclusive results are not listed. A call without a number means that no potency is given here. Where a structure was tested more than once in an assay, its records may differ in their call. The source made the active and inactive calls. Unless noted, calls follow the shape of the dose curve; as a rule, active = well fitted curve in the direction sought with a large enough effect in the repeat runs; inconclusive = weak or mixed curves; inactive = no such curve, though single readings can be large; an effect the other way counts as inactive or inconclusive. Starred links: 1 amine or outer side, 2 acyl side, 3 side chain; linkers in the order of their positions; H or OH if unused. Positions of bridges follow the written chain, without caps; N, C: chain ends. Non-standard residues stand in square brackets, D forms with d. Residues, ends and D or L forms follow the SMILES beside them. Chains are numbered I, II in the order given. Actinocin(9to1) = Cc1c2oc3c(C)ccc(C(=O)[*:1])c3nc-2c(C(=O)[*:2])c(N)c1=O; NMeV = CN[C@H](C(=O)O)C(C)C; Sar = CNCC(=O)O
Experiments:
[1] = qHTS assay to identify small molecule antagonists of the androgen receptor (AR) signaling pathway using the MDA cell line in the presence of 0.5 nM R1881 - cell viability counter screen (AID 1259242); also: nearly all actives have a fitted effect of over 45% in size; also: potency is read from the fitted curve at half-maximal effect
Outline: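 Cells seeded at 3,000/well and allowed 5 hr at 37C, 0% CO2 before compound transfer and R1881 (0.5 nM final) addition; 16 hr later, live-cell protease fluorescence indicated cytotoxicity.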

[2] = qHTS assay to identify small molecule HDAC inhibitors (AID 1259364);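 also: wild-type HCT-116 cells with endogenous class I/II HDAC activity; top concentration of the series differs between compounds; nearly all actives have a fitted effect of over 45% in size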
Outline: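 HCT-116 wt cells, 1,500/well, overnight attach. Compounds (DMSO) 2 h, 37 °C. HDAC-Glo I/II, 30 min RT. Luminescence.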

[3] = qHTS assay to identify small molecule HDAC inhibitors - cell viability counter screen (AID 1259365); also: series mostly up to about 92 µM; nearly all actives have a fitted effect of over 50% in size
Outline: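 To flag cytotoxic hits, 1,500 wild-type HCT-116 cells per well, plated the day before, receive test compounds for 2hr at 37 C before CellTiter-Glo reagent and a luminescence read.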

[4] = qHTS assay to identify small molecule antagonists of the sonic hedgehog signaling (Shh) pathway - cell viability counter screen (AID 1259367); also: nearly all actives have a fitted effect of over 55% in size; also: potency is read from the fitted curve at half-maximal effect
Outline: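 Viability was read by CellTiter-Fluor fluorescence in the same wells, reagent added 23 hr into compound treatment and incubated 1 hr at 37C. The 3T3 Gli1-Luc reporter cells (2,000/well) received conditioned medium after compound and ran 24 hr.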

[5] = qHTS assay to identify small molecule agonists of the sonic hedgehog signaling (Shh) pathway (AID 1259368; calls by dose curve;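 also: NIH/3T3-derived 3T3Gli1-Luc cells carrying a stable Gli1-driven firefly luciferase reporter; series mostly up to about 92 µM; nearly all actives have a fitted effect of over 15% in size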)
Outline: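 Following a 24 hr incubation with DMSO-dissolved compounds at 37 C, 5% CO2, Gli1-Luc NIH/3T3-derived cells received luciferase reagent for 30 min at room temperature prior to luminescence measurement.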

[6] = qHTS assay to identify small molecule antagonists of the sonic hedgehog signaling (Shh) pathway (AID 1259369; calls by dose curve; also: nearly all actives have a fitted effect of over 45% in size; also: potency is read from the fitted curve at half-maximal effect)
Outline: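 Read-out is luminescence from a firefly luciferase gene controlled by the Gli1 response element, in 3T3Gli1-Luc cells pre-incubated 4hr then exposed to compounds and conditioned medium for 24hr.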

[7] = qHTS assay to identify small molecule agonists of the sonic hedgehog signaling (Shh) pathway - cell viability counter screen (AID 1259366); also: nearly all actives have a fitted effect of over 50% in size; also: potency is read from the fitted curve at half-maximal effect
Outline: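 Fluorescence from CellTiter-Fluor reports live cells in this counter screen. NIH/3T3-derived Gli1-Luc reporter cells receive test compounds for 24hr at 37C; reagent goes in at 23hr.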

[8] = qHTS assay to identify small molecule phospholipidosis (PLD) inducers (AID 1259344; active = well fitted curve in the direction sought with a large enough effect; an effect the other way counts as inactive or inconclusive)
Outline: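 Phospholipid accumulation was scored by imaging: fixed, Hoechst-counterstained HepG2 cells stained with LipidTOX Red after 24 h compound exposure at 37 C. Read-outs were pit count and pit intensity per well or per cell, with amiodarone and DMSO controls.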

[9] = target: Androgen receptor (Homo sapiens) (UniProt P10275); assay: qHTS assay to identify small molecule antagonists of the androgen receptor (AR) signaling pathway using the MDA cell line in the presence of 0.5 nM R1881 (AID 1259243); also: potency is read from the fitted curve at half-maximal effect; nearly all actives have a fitted effect of over 50% in size
Outline: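 Luminescence from an AR/GR-responsive MMTV-luciferase construct in MDA-kb2 breast carcinoma cells, read 30 min after ONE-Glo, following 16 hr co-treatment with compounds and 0.5 nM R1881.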

[10] = target: Estrogen receptor (Homo sapiens) (UniProt P03372); assay: qHTS assay to identify small molecule antagonists of the estrogen receptor alpha (ER-alpha) signaling pathway using the BG1 cell line in the presence of 0.1 nM 17-beta-estradiol (AID 1259244); also: nearly all actives have a fitted effect of over 50% in size; also: potency is read from the fitted curve at half-maximal effect
Outline: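 Luciferase signal from VM7Luc4E2 ERE-reporter cells, co-dosed with test compound and 0.1 nM final 17beta-estradiol for 22 h, read with ONE-Glo.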

Sequence of Androgen receptor (Homo sapiens) (P10275 whole entry, looked up): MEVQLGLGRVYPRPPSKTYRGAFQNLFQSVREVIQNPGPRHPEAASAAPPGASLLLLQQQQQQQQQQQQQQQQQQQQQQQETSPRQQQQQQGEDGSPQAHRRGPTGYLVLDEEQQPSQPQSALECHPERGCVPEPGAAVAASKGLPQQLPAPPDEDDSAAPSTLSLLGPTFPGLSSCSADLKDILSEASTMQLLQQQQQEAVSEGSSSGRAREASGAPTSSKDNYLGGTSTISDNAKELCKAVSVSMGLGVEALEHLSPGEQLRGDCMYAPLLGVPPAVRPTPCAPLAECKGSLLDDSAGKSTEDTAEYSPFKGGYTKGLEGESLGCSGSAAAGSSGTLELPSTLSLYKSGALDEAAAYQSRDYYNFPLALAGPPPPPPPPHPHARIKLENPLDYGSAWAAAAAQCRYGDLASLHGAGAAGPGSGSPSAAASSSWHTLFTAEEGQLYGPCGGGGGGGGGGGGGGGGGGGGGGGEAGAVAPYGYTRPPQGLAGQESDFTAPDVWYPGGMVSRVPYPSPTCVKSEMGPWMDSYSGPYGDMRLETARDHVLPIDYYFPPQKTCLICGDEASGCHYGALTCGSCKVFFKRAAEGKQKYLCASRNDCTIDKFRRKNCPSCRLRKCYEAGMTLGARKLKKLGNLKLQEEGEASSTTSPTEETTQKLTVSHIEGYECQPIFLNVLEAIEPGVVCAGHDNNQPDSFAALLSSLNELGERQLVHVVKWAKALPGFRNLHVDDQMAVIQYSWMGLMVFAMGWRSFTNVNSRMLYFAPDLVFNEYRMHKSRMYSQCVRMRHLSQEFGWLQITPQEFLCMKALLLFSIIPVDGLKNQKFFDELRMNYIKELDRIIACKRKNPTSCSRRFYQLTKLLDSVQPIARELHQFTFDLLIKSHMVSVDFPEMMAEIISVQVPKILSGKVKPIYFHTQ
Sequence of Estrogen receptor (Homo sapiens) (P03372 whole entry, looked up): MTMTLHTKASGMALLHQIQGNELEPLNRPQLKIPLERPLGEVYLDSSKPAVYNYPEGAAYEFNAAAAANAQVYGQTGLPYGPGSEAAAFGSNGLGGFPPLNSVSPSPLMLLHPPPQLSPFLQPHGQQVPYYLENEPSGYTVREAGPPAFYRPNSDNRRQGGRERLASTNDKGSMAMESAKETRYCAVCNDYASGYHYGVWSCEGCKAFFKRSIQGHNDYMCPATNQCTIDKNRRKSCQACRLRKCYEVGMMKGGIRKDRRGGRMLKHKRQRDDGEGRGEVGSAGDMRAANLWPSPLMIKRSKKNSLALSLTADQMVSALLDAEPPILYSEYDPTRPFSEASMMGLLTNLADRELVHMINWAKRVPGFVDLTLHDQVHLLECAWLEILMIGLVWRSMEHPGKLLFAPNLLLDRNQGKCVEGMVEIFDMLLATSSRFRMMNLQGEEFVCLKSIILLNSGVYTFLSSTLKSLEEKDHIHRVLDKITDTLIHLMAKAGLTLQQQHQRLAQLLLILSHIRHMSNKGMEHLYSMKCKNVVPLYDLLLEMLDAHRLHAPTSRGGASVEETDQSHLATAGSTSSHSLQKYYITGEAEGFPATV

Row | SMILES | Potency [1] | Potency [2] | Potency [3] | Potency [4] | Potency [5] | Potency [6] | Potency [7] | Potency [8] | Potency [9] | Potency [10]
1 | CCOC(=O)C(C)C(C)=O (stereo unspecified) | inactive | inactive | inactive | inactive | inactive | inactive |  |  |  | 
2 | CCc1cc(C(C)(C)C)c(O)c(C(C)(C)C)c1 | inactive | inactive | inactive | inactive | inactive | inactive | inactive |  |  | 
3 | OCCOCCN1CCN(C(c2ccccc2)c2ccc(Cl)cc2)CC1 (stereo unspecified) | inactive | inactive | inactive | 19.1 µM (active) and inactive | inactive | 7.59 µM (active) and inactive |  |  |  | 
4 | CNC1(C)C2CCC(C2)C1(C)C (stereo unspecified) | inactive | inactive | inactive | inactive | inactive | inactive |  | inactive |  | 
5 | COc1ccc(CCN(C)CCCC(C#N)(c2ccc(OC)c(OC)c2)C(C)C)cc1OC (stereo unspecified) |  |  |  |  |  |  |  | inactive |  | 
6 | CCC(CO)(CO)COCC(CC)(CO)CO | inactive | inactive | inactive | inactive | inactive | inactive | inactive |  |  | 
7 | CCC(=O)/C=C/C1C(C)=CCCC1(C)C (stereo unspecified) | inactive | inactive | inactive | inactive | inactive | inactive | inactive |  |  | 
8 | CC(N)=O | inactive | inactive | inactive | inactive | inactive | inactive | inactive |  |  | 
9 | c1ccc2n[nH]nc2c1 | inactive | inactive | inactive | inactive | inactive | inactive |  |  |  | 
10 | O=C(Cl)c1cccc(C(=O)Cl)c1 | inactive | inactive | inactive | inactive | inactive | inactive | inactive |  |  | 
11 | CC(C)(C)c1ccc(O)c(C(C)(C)C)c1 | inactive | inactive |  |  | inactive |  |  |  |  | 
12 | O=C(O)CCc1ccccc1 | inactive | inactive | inactive | inactive | inactive | inactive | inactive |  |  | 
13 | C[N+]1([O-])CCOCC1 | inactive | inactive | inactive | inactive | inactive | inactive | inactive |  |  | 
14 | CC(C)(C)NCC(O)c1cc(O)cc(O)c1 (stereo unspecified) | inactive | inactive | inactive | inactive | inactive | inactive |  | inactive |  | 
15 | Cc1c2oc3c(C)ccc(C(=O)N[C@@H]4C(=O)N[C@H](C(C)C)C(=O)N5CCC[C@H]5C(=O)N(C)CC(=O)N(C)[C@@H](C(C)C)C(=O)O[C@@H]4C)c3nc-2c(C(=O)N[C@@H]2C(=O)N[C@H](C(C)C)C(=O)N3CCC[C@H]3C(=O)N(C)CC(=O)N(C)[C@@H](C(C)C)C(=O)O[C@@H]2C)c(N)c1=O (I: T[dV]P[Sar][NMeV] / II: T[dV]P[Sar][NMeV]; ester I:1-I:C, II:1-II:C; linker I:N-II:N via Actinocin(9to1)) |  | inactive | inactive | 42.1 nM (active) and 119 nM (active) | inactive | 0.0021 µM (active) | 42.1 nM (active) and 168 nM (active) | inactive | 26.6 nM (active) and 9.4 nM (active) | 23.7 nM (active) and 53.1 nM (active)
16 | O=Nc1ccc(Nc2ccccc2)cc1 |  |  |  | 27.4 µM (active) and 54.5 µM (active) | inactive | 1.38 µM (active) and 2.43 µM (active) |  |  | 48.8 µM (active) and 54.5 µM (active) | inactive
17 | CCN(CC)CCOc1ccc(/C(=C(\Cl)c2ccccc2)c2ccccc2)cc1 |  | inactive | inactive | inactive | inactive | 17.6 µM (active) |  |  |  | 
18 | Oc1c(Cl)cc(Cl)cc1Sc1cc(Cl)cc(Cl)c1O |  | inactive | inactive | 27.4 µM (active) and inactive | inactive |  |  | inactive |  | 12.2 µM (active) and 17.5 µM (active) and 15.4 µM (active)
19 | O=C(O[C@@H]1Cc2c(O)cc(O)cc2O[C@@H]1c1cc(O)c(O)c(O)c1)c1cc(O)c(O)c(O)c1 |  | inactive | inactive | 23.4 µM (active) | inactive | 27.4 µM (active) | 27.4 µM (active) and 26.3 µM (active) |  |  | inactive
20 | C/C=C/c1ccc(OCC)c(O)c1 | inactive |  | inactive | inactive | inactive | inactive |  |  |  | 
21 | Oc1ccc(Cl)cc1Cc1cc(Cl)ccc1O |  | inactive | inactive | 55.5 µM (active) and 43.3 µM (active) and inactive | inactive | 15.6 µM (active) and 21.7 µM (active) | 62.3 µM (active) and inactive | inactive | 13.9 µM (active) and 27.3 µM (active) and 23.7 µM (active) | 44.1 µM (active) and 68.6 µM (active)
22 | CCCCCCCCCCCC[N+](C)(C)C | inactive and 24.3 µM (active) | inactive | inactive | 60.9 µM (active) and 61.1 µM (active) and 30.6 µM (active) | inactive | 384 nM (active) and 24.3 nM (active) and 6.86 µM (active) | 43.1 µM (active) and 61.1 µM (active) and 54.5 µM (active) |  |  | 
23 | O | inactive | inactive | inactive | inactive | inactive |  | inactive |  |  | 
24 | COC(=O)[C@H]1[C@H]2C[C@@H]3c4[nH]c5cc(OC)ccc5c4CCN3C[C@H]2C[C@@H](OC(=O)c2cc(OC)c(OC)c(OC)c2)[C@@H]1OC | inactive | inactive | inactive | inactive | inactive | 12.2 µM (active) and 15.8 µM (active) and 23.7 µM (active) | inactive |  |  | 
25 | CCCCCCC(O)CCCCCCCCCCC(=O)O (stereo unspecified) | inactive | inactive | inactive | inactive | inactive | 27.4 µM (active) | inactive |  |  | 
26 | O=C1OC2(c3ccc(O)cc3Oc3cc(O)ccc32)c2ccccc21 |  | inactive | inactive |  | inactive | inactive |  | inactive |  | inactive
27 | COc1ccc(CCN2CCC(Nc3nc4ccccc4n3Cc3ccc(F)cc3)CC2)cc1 | 17.6 µM (active) and 21.1 µM (active) | inactive | inactive | 1.4 µM (active) and 11.9 µM (active) | inactive | 625 nM (active) and 3.35 µM (active) | 1.11 µM (active) and 3.76 µM (active) |  |  | 
28 | CC(C)(C)c1ccccc1 | inactive | inactive | inactive | inactive | inactive | inactive | inactive |  |  | 
29 | CCCCCCCCCCCCc1ccccc1O |  | inactive | inactive | 60.3 µM (active) and 61.1 µM (active) | inactive | 67.7 µM (active) and 34.4 µM (active) |  |  | 30.2 µM (active) and 24.3 µM (active) | inactive and 61.1 µM (active)
30 | O=C1CC2(CCCC2)CC(=O)N1CCCCN1CCN(c2ncccn2)CC1 | inactive | inactive | inactive | inactive | inactive | 19.3 µM (active) and inactive |  |  |  | 

— PubChem BioAssay (Tox21)
